High-throughput results as filed in PubChem.
Most compounds without a hit are left out; they make up all but 4.5% or so of the library.
697 NFkB inh – lowers PMA/ionomycin-induced NF-kB signal in 697 B cells. actives 0.33% (n = 330,000). 697 B-cell NF-kB luciferase reporter, 16 h. inhibition, % at 4 µM; in the data active = inhibition above about 35%
Gli-Sufu antag – Gli-Sufu pathway antagonism; Sufu-KO-LIGHT fibroblasts, Gli luciferase reporter luminescence; inhibition, % at 5 µM; actives 0.74% (n = 340,000); AID 588413;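 active = inhibition above about 55%, limit read from the data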;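 note: 0% = DMSO-treated cells and 100% = wells with medium but no cells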
Mdm2 MdmX PPI – inhibitors of human Mdm2/MdmX interaction | O15151+Q00987 | SaOS-2 split-luciferase Mdm2/MdmX complementation, luminescence | inhibition, % at 8 µM | actives 3% (n = 330,000) | AID 485346;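 active = inhibition of at least 50% at 8 µM in the primary screen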
Jurkat NFkB inh – inhibitors of the PMA/ionomycin-induced NF-kB reporter in Jurkat cells | actives 0.53% (n = 330,000) | inhibition, % at 4 µM | PMA/ionomycin-induced NF-kB luciferase reporter, luminescence; in the data active = inhibition above about 50%
CSC inhib – cancer stem cell inhibition. inhibition, % at 7.5 µM. actives 1.1% (n = 300,000). cancer stem cell-like cells viability, luminescence; in the data active = inhibition above about 75%; inconclusive = no clear call, values can overlap the other calls; tested in HMLE shEcad cells
aSyn UTR inh – MLPCN primary screen, SNCA 5' untranslated region; inhibition, % (tested at 7.5 µM); alpha-synuclein 5'UTR reporter, inhibitor activity; actives 0.82% (n = 300,000); in the data active = inhibition above about 60%; inconclusive = no clear call, values can overlap the other calls;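 note: H4 neuroglioblastoma cells stably carrying SNCA 5'UTR luciferase fusion; 0% = DMSO wells and 100% = positive control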
Jurkat NFkB conf – inhibitors of the PMA/ionomycin-induced NF-kB reporter in Jurkat cells, retest; shares compounds with Jurkat NFkB inh; Jurkat NF-kB luciferase, 16 h; inhibition, % at 4 µM; actives 27% (n = 2,700); AID 435020;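 active = inhibition reaching about 45% at 4 µM in either replicate, limit read from the data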;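 note: plate controls were PMA/ionomycin stimulated DMSO wells for no effect and unstimulated DMSO wells for full effect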
697 NFkB conf – lowers PMA/ionomycin-induced NF-kB signal in 697 B cells; 697 B-cell NF-kB luciferase, 16 h; actives 35% (n = 2,000); inhibition, % at 4 µM; shares compounds with 697 NFkB inh; in the data active = inhibition mostly above about 28%, no sharp cut-off; inactive = mostly below about 22%
Mdm2 MdmX conf – confirmation of human Mdm2/MdmX interaction inhibitors. inhibition, % at 8 µM. actives 55% (n = 10,000). Mdm2-MdmX binding, luminescent assay. AID 489028. shares compounds with Mdm2 MdmX PPI; in the data active = inhibition above about 40%
Full FLuc ctr – counter-screen for Mdm2/MdmX inhibitors: full-length luciferase; shares compounds with Mdm2 MdmX PPI; SaOS-2 full-length luciferase counterscreen, luminescence; inhibition, % at 8 µM; actives 77% (n = 6,200);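 active = mean inhibition at 8 µM reaching about 37%, which flags the compound as non-specific, limit read from the data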;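 note: p53-null SaOS-2 cells with luciferase driven by a doxycycline-inducible promoter; compound on cells about two nights before reading with doxycycline added after day one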
* marks the source's active call; other numbers are inactive results; u = inconclusive; x = not tested or not shown; + = active, no number.

SMILES	697 NFkB inh	Gli-Sufu antag	Mdm2 MdmX PPI	Jurkat NFkB inh	CSC inhib	aSyn UTR inh	Jurkat NFkB conf	Mdm2 MdmX conf	Full FLuc ctr	others
COc1ccc(S(=O)(=O)N2CCC(C(=O)Nc3cccc(Cl)c3)CC2)cc1OC	0	0	12	7	-1	34	x	x	x
CCCN(CCC)C1=CC(=[N+]2CCCC2)CC(C)(C)C1	4	82*	52*	69*	1	6	40	42*	58*
Cc1ccc2[nH]c3c(c2c1)CCCC3NC(=O)CCl (stereo not drawn)	-262	28	80*	97*	39	15	95*	31	18	697 NFkB conf=-52
O=C1CN(C(=O)c2cccc(Br)c2)c2ccccc2N1	-39	-7	53*	52*	35	-85	16	62*	52*
ClC1=C(Cl)C(Cl)=C(Cl)C1=C/C=C/c1ccccc1	-275	79*	100*	55*	103*	113*	-14	99*	8	697 NFkB conf=-26
CSCCC(=O)N1CCC(n2nccc2NC(=O)c2ccc3c(c2)OCO3)CC1	-97	-97	-43	-86	4	-84	x	x	x
Cc1ccc(NS(=O)(=O)c2ccc(-c3cnc(C4CC4)o3)cc2)c(C)c1	-28	21	77*	54*	u	77*	61*	56*	95*
Cc1ccn2c(C(=O)N/N=C\c3ccccc3[N+](=O)[O-])c(C)nc2c1	16	5	12	2	9	-4	x	x	x
CCN1C(=O)C(=Cc2cccc(OC)c2Oc2ccc([N+](=O)[O-])cc2[N+](=O)[O-])SC1=S	-152	17	100*	68*	77*	80*	5	95*	28
O=C(Nc1ncc(Cc2ccccc2)s1)c1cccs1	-326	3	-104	-173	50	21	-116	x	x	697 NFkB conf=-248
O=C(CN1C(=O)NC2(CCCCCC2)C1=O)c1ccc2c(c1)OCCO2	-266	-60	-120	-110	0	-154	x	x	x	697 NFkB conf=-132
c1ccc(-c2nc3cc4ccccc4cc3[nH]2)nc1	-272	-122	-21	-59	27	51	x	x	x	697 NFkB conf=-315
Cc1ccc(Nc2nc(-c3cccnc3)cs2)cc1C	-257	-66	-265	-196	10	-51	-52	x	x	697 NFkB conf=-125
CC(C)(C)c1ccc(C(=O)Nc2ccc(Cl)cc2)cc1	-188	-72	-60	-161	7	-110	-116	x	x
COc1cc(C2C(C#N)=C(N)Oc3cc(O)ccc32)cc(OC)c1OC (stereo not drawn)	-18	26	65*	53*	61	58	10	67*	67*
O=C(Nc1ccc(O)cc1)c1c(O)c2c([nH]c1=O)CCCC2	-469	-58	-113	-95	x	-131	x	x	x	697 NFkB conf=-261
CCCSc1nnc(Sc2nnnn2-c2ccccc2)s1	-30	30	66*	87*	53	13	61*	64*	56*
Cc1ccccc1-c1nc2cc(NC(=O)C3CC3)ccc2o1	-302	-106	-305	-235	1	-150	-126	x	x	697 NFkB conf=-245
Cn1nc(-c2ccccn2)nc2c(=O)n(C)c(=O)nc1-2	-61	3	66*	56*	120*	94*	95*	80*	34
COc1c(CC=C(C)C)c(O)cc2oc(=O)c3c4ccc(O)cc4oc3c12	-8	-8	2	-25	-2	-47	x	x	x
CC(C)C(=O)Nc1ccc2nn(-c3ccc(F)cc3)nc2c1	-415	-86	-146	-227	8	-71	-110	x	x	697 NFkB conf=-354
CCN(CC)c1ccc(/C=N/NC(=O)c2cccc(S(=O)(=O)Nc3ccccc3OC)c2)c(O)c1	-34	84*	77*	59*	108*	95*	55*	79*	15
Cc1cc(N2CCC(C)CC2)n2ncc(-c3ccccc3)c2n1	-402	25	3	-138	-12	-52	x	x	x	697 NFkB conf=-306
OCCCNc1cc(-c2ccnc(Nc3cccc(Cl)c3)n2)ccn1	85*	75*	100*	99*	-10	110*	100*	100*	50*	697 NFkB conf=91*
Cc1ccc(N2CCN(C(=O)c3ccccc3)CC2)c(C)c1	-7	-3	6	3	-4	11	x	x	x
SMILES	697 NFkB inh	Gli-Sufu antag	Mdm2 MdmX PPI	Jurkat NFkB inh	CSC inhib	aSyn UTR inh	Jurkat NFkB conf	Mdm2 MdmX conf	Full FLuc ctr	others
CCN1/C(=C/C(C)=C/c2sc3ccccc3[n+]2CC)Sc2ccccc21	49*	90*	97*	93*	144*	100*	78*	100*	15	697 NFkB conf=7
Cc1nc(Nc2nc3c(c(=O)[nH]2)CCC3)nc2ccccc12	-182	-8	65*	85*	32	126*	57*	88*	22
O=C(O)CCCC(=O)N1CCN(c2nc(-c3ccccc3Cl)c3cc(Br)ccc3n2)CC1	-1	4	9	1	5	3	x	x	x
Cc1cc(C)nc(Nc2nc(-c3ccccc3)cs2)n1	-466	-44	-188	-200	7	22	-122	x	x	697 NFkB conf=-349
O=S(=O)(NCc1nnc2ccccn12)c1ccc(Cl)cc1	8	-8	23	-1	x	x	x	x	x
O=C(Nc1ccc(-c2nc3ccc(NC(=O)c4cccs4)cc3[nH]2)cc1)c1cccs1	-132	25	95*	91*	102*	122*	-45	47*	34
COc1cccc2oc3cc(C#CC4(O)CCCCC4)ccc3c(=O)c12	-352	-34	13	-213	23	-35	-99	x	x	697 NFkB conf=-443
O=C(/C=C/c1ccc([N+](=O)[O-])cc1)c1cccs1	16	-4	13	-10	20	-51	x	x	x
C=CC[C@H](CC(=O)NCCO)C(=O)N[C@H](COC(=O)[C@H](CC=C)CC(=O)OC(C)(C)C)c1ccccc1	2	-3	-14	-2	-4	x	x	x	x
Nc1ncn(C2O[C@H](CO)[C@@H](O)[C@H]2O)c(=O)n1 (stereo partly drawn)	-145	x	54*	82*	54	x	90*	64*	57*
CN(Cc1nc2ccccc2c(=O)[nH]1)C(=O)c1cccc(S(=O)(=O)N2CCc3ccccc32)c1	-84	12	81*	59*	24	x	-13	55*	68*
Cc1ccnc2c1ccc1c(C)ccnc12	-27	91*	84*	76*	111*	x	75*	85*	18
CCc1ccc(/C=N/NC(=O)c2cc(C3CC3)nc3ccc(Br)cc23)s1	-42	-6	63*	56*	-9	49	21	55*	54*
COc1ccccc1N1CCN(C(=O)c2ccc3[nH]c(C)c(C)c3c2)CC1	8	7	51*	54*	56	72*	17	63*	66*
CCOC(=O)CSC1=C(C#N)C(c2ccc(C)o2)CC(=O)N1 (stereo not drawn)	-21	37	65*	58*	58	78*	17	52*	73*
